This passage reports binding signal results from PMC10726135, “HNF4α isoforms regulate the circadian balance between carbohydrate and lipid metabolism in the liver”.

Whole data set: some 18,000 sequences, median “log2 normalized intensity” near 0.36, cut for the highest 2% near 7.3. Only a selection was taken, and the highest values are over-represented in it overall.

For this test, the target named is T1, HNF4alpha8 (COS-7 nuclear extract) (Homo sapiens, UniProt P41235-5 1-452).
T1 sequence: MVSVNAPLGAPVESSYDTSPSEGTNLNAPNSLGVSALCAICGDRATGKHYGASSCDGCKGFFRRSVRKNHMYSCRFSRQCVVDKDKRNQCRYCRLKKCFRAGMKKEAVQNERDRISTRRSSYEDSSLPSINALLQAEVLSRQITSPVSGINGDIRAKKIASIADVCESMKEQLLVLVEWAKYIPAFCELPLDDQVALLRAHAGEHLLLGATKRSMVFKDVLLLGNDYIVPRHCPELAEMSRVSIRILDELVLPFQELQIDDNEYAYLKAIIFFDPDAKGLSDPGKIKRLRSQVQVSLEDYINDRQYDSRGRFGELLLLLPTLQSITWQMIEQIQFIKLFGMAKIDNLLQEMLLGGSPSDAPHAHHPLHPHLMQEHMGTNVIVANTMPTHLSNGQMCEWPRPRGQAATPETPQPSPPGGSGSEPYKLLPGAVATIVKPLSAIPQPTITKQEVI
The experiment in a line: protein-binding microarray; COS-7 nuclear extract on double-stranded Agilent 4x180k PBM; binding buffer, salt, pH and temperature not given in the material; high values mean tight binding. Particulars: chain copies: 2; label: 3' end of strand 1 on the slide; dsDNA, one strand shown. The method in brief: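 Double-stranded oligonucleotides of ~60 nt, representing ~44,000 test sequences in quadruplicate, made up a custom Agilent SurePrint G3 4x180k array. Nuclear extracts from COS-7 cells transiently transfected by CaPO4 with a human HNF4α isoform expression vector were applied, and bound HNF4α was imaged at 2-µm resolution on an Agilent G2565CA scanner. Binding signal refers to the background-corrected, normalized gProcessedSignal output of Agilent software.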
On to “TGACTTTCTTCCTATGGGATCAAAGTGCGAGCCTAGGGAGATTAGAGTATCGGTCGA”, for which the binding signal is 5.69 log2 normalized intensity. The value for “AGAATGTGGTTCTTTTCATTAAATATTTAAGCCTAGGGAGATTAGAGTATCGGTCGA” was 0.534 log2 normalized intensity; that for “AGTTCAATTTCCAACAAATGAAACTAAAGGGCCTAGGGAGATTAGAGTATCGGTCGA” was -0.972 log2 normalized intensity.

In the case of “TCAGATGAGACTTTGGACTTTTGAACTAAGGCCTAGGGAGATTAGAGTATCGGTCGA”, the binding signal was determined as 7.23 log2 normalized intensity. The same measure for “GACCAGCGTGTGGCGCCATTTCAGGTCCACGCCTAGGGAGATTAGAGTATCGGTCGA”: 1.74 log2 normalized intensity; for “CCCCTCCCCCAAGGCATGGGACCTTTGCCCGCCTAGGGAGATTAGAGTATCGGTCGA”: 7.34 log2 normalized intensity.

Take “GAGAGAAAAAATCAGAGAGCAAAGGTGATCGCCTAGGGAGATTAGAGTATCGGTCGA”: the binding signal came out at 2.63 log2 normalized intensity. The same measure for “ACTACTAACCGAAAGTCTGACCCTTGACCAGCCTAGGGAGATTAGAGTATCGGTCGA”: 7.2 log2 normalized intensity; for “AAACAGACCTCTCTCTCCCCAGACAGCCACGCCTAGGGAGATTAGAGTATCGGTCGA”: 2.71 log2 normalized intensity; for “TGCCCTATGTCCTCCAGCTCTTGGGGAACAGCCTAGGGAGATTAGAGTATCGGTCGA”: 0.218 log2 normalized intensity. The value for “CAATGTGACTGGAGCAGAGCGATCAAAGGTGCCTAGGGAGATTAGAGTATCGGTCGA” was 1.37 log2 normalized intensity.

Regarding “CCAAAGTCCAAAGTCCAGTCTTATCTGAGAGCCTAGGGAGATTAGAGTATCGGTCGA”, the binding signal was found to be 7.93 log2 normalized intensity. The value for “ATTCCAGTGTTTCAAAGGAGTGTCTTTCTCGCCTAGGGAGATTAGAGTATCGGTCGA” was 1.51 log2 normalized intensity. On to “TATGTCTCTCCTATTCAGGTATTTGCTCTGGCCTAGGGAGATTAGAGTATCGGTCGA”, for which the binding signal turned out to be 0.488 log2 normalized intensity.

On to “GAGCTCAGTCACAGCAGTGGACTTTGACCTGCCTAGGGAGATTAGAGTATCGGTCGA”, for which the binding signal worked out at 11.7 log2 normalized intensity. On to “AATGATGATGACTTTTGACCCCAGGGGAAAGCCTAGGGAGATTAGAGTATCGGTCGA”, for which the binding signal was 6.38 log2 normalized intensity. Take “CCCTGAGTAGTTCTTCTGGTTAGTTTTTCAGCCTAGGGAGATTAGAGTATCGGTCGA”: the binding signal was found to be 1.66 log2 normalized intensity. The value for “TAACGGTGAGGGAGGAGACTTTGACCTCTGGCCTAGGGAGATTAGAGTATCGGTCGA” was 7.45 log2 normalized intensity. As for “GGAATTTGGACTTCAGCCCAGGCTGATTATGCCTAGGGAGATTAGAGTATCGGTCGA”, the binding signal is 4.7 log2 normalized intensity.

Regarding “CCTCAATGCTATCTCCCAGTTCTTTTGACCGCCTAGGGAGATTAGAGTATCGGTCGA”, the binding signal worked out at 2.7 log2 normalized intensity.

For “AATTCCTTTCAAACTGTATTGCTCAATGTCGCCTAGGGAGATTAGAGTATCGGTCGA”, the binding signal was found to be 0.181 log2 normalized intensity. The value for “GAGAAGTGAACTTTGCCCTCTCTTTCTGGAGCCTAGGGAGATTAGAGTATCGGTCGA” was 8.26 log2 normalized intensity; that for “GGCTCTCCCGGGGCGGGGGTGACCAGATTAGCCTAGGGAGATTAGAGTATCGGTCGA” was 1.07 log2 normalized intensity.

With “TTATCAGGACTTTGTGATTACATTGAGTCCGCCTAGGGAGATTAGAGTATCGGTCGA”, the binding signal is 1.97 log2 normalized intensity. The value for “TTCAAAGGACAGACTTTGGACCTGGCCCTCGCCTAGGGAGATTAGAGTATCGGTCGA” was 6.56 log2 normalized intensity; that for “CTTGAGTCCAGGAGTGCAAAGCTGCTATGAGCCTAGGGAGATTAGAGTATCGGTCGA” was -0.723 log2 normalized intensity. The same measure for “CATTGATAATTCAGTTTCATTGCACTTTGCGCCTAGGGAGATTAGAGTATCGGTCGA”: 4.62 log2 normalized intensity. “ATATCCTGACTGCTGACCTTTAAGCCTATAGCCTAGGGAGATTAGAGTATCGGTCGA”: the binding signal came out at 4.7 log2 normalized intensity. The same measure for “AGGGATTCCTGAAGATCGCAGACTTTGGACGCCTAGGGAGATTAGAGTATCGGTCGA”: 6.44 log2 normalized intensity; for “CCTTTTATTTTCTTATCTGCCTAGGCATTTGCCTAGGGAGATTAGAGTATCGGTCGA”: 1.58 log2 normalized intensity; for “CTGTGCTGCCCTTTGCCCTTTGGGAAGGGGGCCTAGGGAGATTAGAGTATCGGTCGA”: 6.59 log2 normalized intensity. The same measure for “CATACTTCTTCCTGTTTGACCTTCGAACCCGCCTAGGGAGATTAGAGTATCGGTCGA”: 10.1 log2 normalized intensity; for “CCTCCTCTCTGGGTCAAAGGTCATCGCACCGCCTAGGGAGATTAGAGTATCGGTCGA”: 8.5 log2 normalized intensity; for “GTCTAGCGCAAATGATCAAAGGTTGGTTTTGCCTAGGGAGATTAGAGTATCGGTCGA”: 4.43 log2 normalized intensity. Regarding “TGGGTGGGGGAAGTGTGGTCAAGGGTCAGTGCCTAGGGAGATTAGAGTATCGGTCGA”, the binding signal is 4.76 log2 normalized intensity.

Regarding “TTTTTTTTCTTAATTGCCCTTTGCCCTTTGGCCTAGGGAGATTAGAGTATCGGTCGA”, the binding signal came out at 9.03 log2 normalized intensity. The value for “GGTGAGTCTTTGCCCCTGGACTTTGAATTTGCCTAGGGAGATTAGAGTATCGGTCGA” was 5.75 log2 normalized intensity; that for “GGTCTCCTTGCCCCACCCCCCACCCCAGAAGCCTAGGGAGATTAGAGTATCGGTCGA” was 6.87 log2 normalized intensity; that for “GCAAATGTGTCTTTTTTAGTCAGCATAGTTGCCTAGGGAGATTAGAGTATCGGTCGA” was 1.34 log2 normalized intensity. The value for “TGGTATGCTAGAGTACTTGGACTTTAACCTGCCTAGGGAGATTAGAGTATCGGTCGA” was 9.56 log2 normalized intensity; that for “GACCTTCAGATGCAGTCCAGAAGGTCAGGAGCCTAGGGAGATTAGAGTATCGGTCGA” was 4.19 log2 normalized intensity; that for “GAGAGTTTTCCTTGGCTGTGCTGCCCTTTGGCCTAGGGAGATTAGAGTATCGGTCGA” was 4.01 log2 normalized intensity.
